Experiment [1] can be described thus: antimalarial activity against Dd2 strain (AID 2302;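 active means growth inhibition above 50% at the single 2 µM test dose, taken to imply half-maximal potency below 2 µM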;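 further: 0% = DMSO untreated growth and 100% = chloroquine plus artemisinin killed control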). The note with it: P. falciparum Dd2 in RBCs, LDH growth readout, 72 h; at 2 µM; hits give high values.
Experiment [2] in a line: human hepatoma cell viability loss – ATP luminescence, cytotoxicity control for P. falciparum antimalarial project, primary screen (AID 2303;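 active means inhibition above 50%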;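 further: 0% = DMSO wells and 100% = digitonin-killed cells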). The note with it: HepG2 viability, 24-48 h, at 10 µM, hits give high values.
Experiment [3] concerns the target L-lactate dehydrogenase (Plasmodium falciparum (isolate CDC / Honduras)) (UniProt Q27743). The experiment in a line: PfLDH activity inhibition – cell lysate, 3D7 strain, counter-screen for P. falciparum growth inhibition project (AID 2304).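 Further: 0% = vehicle and 100% = reference inhibitor.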 Conditions: P. falciparum 3D7 crude extract, LDH APAD/NBT absorbance; at 2 µM; hits give high values. (In general: The purpose of a counterscreen is to sort out artefacts and off-target activity.)

Experiment [4] in a line: inhibition of 3D7 malaria parasite growth – strain 3D7 (AID 2306).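 Further: 0% = DMSO wells and 100% = chloroquine plus artemisinin control wells.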 The note with it: P. falciparum 3D7 erythrocytic growth, LDH absorbance, 72 h; at 2 µM; hits give high values.
For experiment [5], the target named is Calcium-dependent protein kinase 1 (Plasmodium falciparum (isolate 3D7)) (UniProt P62344). The experiment in a line: PfCDPK1 kinase inhibitors, biochemical, TCAMS library (AID 1159585; cut-off not given, nearly all actives have IC50 up to about 0.98 µM;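 further: inhibitors leave more ATP so luminescence rises with inhibition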). The note with it: recombinant PfCDPK1, Kinase-Glo ATP depletion luminescence. In general terms: Kinase-Glo measures the ATP left after a reaction by luminescence.
Sequence of Calcium-dependent protein kinase 1 (Plasmodium falciparum (isolate 3D7)) (P62344 whole entry, looked up): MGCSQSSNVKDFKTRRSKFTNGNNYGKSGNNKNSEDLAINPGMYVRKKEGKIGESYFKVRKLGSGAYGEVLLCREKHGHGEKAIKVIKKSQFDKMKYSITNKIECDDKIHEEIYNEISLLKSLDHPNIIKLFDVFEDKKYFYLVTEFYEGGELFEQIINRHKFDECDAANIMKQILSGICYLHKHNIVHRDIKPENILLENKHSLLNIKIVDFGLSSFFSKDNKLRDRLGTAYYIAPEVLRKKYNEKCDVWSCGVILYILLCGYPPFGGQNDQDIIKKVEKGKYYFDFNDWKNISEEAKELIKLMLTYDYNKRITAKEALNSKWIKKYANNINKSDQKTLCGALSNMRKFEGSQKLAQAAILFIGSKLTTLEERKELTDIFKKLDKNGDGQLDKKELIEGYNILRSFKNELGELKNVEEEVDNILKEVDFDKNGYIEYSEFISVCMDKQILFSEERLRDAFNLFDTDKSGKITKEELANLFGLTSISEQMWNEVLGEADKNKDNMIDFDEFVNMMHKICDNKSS
The target of experiment [6] is Plasmodium falciparum protein kinase 6 (PK6, PF3D7_1337100) (UniProt Q8IDW1). The experiment is described as follows: PfPK6 kinase inhibitors, biochemical, TCAMS library (AID 1159586). Conditions: recombinant PfPK6, Kinase-Glo ATP depletion luminescence.
Sequence of Plasmodium falciparum protein kinase 6 (PK6, PF3D7_1337100) (Q8IDW1 1-305): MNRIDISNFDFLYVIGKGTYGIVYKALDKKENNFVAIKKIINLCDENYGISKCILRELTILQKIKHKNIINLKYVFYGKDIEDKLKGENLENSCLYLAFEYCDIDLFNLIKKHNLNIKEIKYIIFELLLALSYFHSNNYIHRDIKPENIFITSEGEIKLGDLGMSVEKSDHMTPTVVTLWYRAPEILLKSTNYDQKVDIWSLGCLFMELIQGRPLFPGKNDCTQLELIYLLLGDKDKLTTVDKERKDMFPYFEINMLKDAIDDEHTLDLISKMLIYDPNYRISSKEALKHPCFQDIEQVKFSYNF
For experiment [7], the target named is Protein kinase 7 (PK7), Plasmodium falciparum 3D7 (PF3D7_0213400) (UniProt Q7YTF7). The experiment is described as follows: inhibition of Plasmodium PK7 catalytic activity – biochemical, TCAMS antimalarial set, Kinase-Glo luminescence (AID 1159587). The note with it: recombinant PfPK7, Kinase-Glo ATP depletion luminescence.
Sequence of Protein kinase 7 (PK7), Plasmodium falciparum 3D7 (PF3D7_0213400) (Q7YTF7 1-343): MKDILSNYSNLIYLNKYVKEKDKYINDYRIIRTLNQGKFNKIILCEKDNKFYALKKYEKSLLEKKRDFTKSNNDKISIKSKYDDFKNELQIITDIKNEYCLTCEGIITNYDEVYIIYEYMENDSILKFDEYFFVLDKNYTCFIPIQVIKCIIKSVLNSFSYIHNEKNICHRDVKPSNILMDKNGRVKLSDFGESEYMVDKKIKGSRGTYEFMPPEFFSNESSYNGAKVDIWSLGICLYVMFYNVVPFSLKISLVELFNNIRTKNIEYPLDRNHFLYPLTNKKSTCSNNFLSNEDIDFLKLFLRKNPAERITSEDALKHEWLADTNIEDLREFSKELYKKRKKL
Experiment [8] concerns the target Calcium-dependent protein kinase 4 (Plasmodium falciparum (isolate 3D7)) (UniProt Q8IBS5). The experiment in a line: PfCDPK4 kinase inhibitors, biochemical, TCAMS library (AID 1159588; cut-off not given, nearly all actives have IC50 up to about 0.91 µM). Conditions: recombinant PfCDPK4, Kinase-Glo ATP depletion luminescence.

What is called inhibition is the drop in the measured response relative to a control, in per cent.

Structures are written as SMILES. Unmarked numbers belong to inactive results. For some of these results: Entries with a potency or affinity are not part of this list. Active and inactive are the calls of the source. Unless noted, how the calls were made is not given here.

Sequence of L-lactate dehydrogenase (Plasmodium falciparum (isolate CDC / Honduras)) (Q27743 whole entry, looked up): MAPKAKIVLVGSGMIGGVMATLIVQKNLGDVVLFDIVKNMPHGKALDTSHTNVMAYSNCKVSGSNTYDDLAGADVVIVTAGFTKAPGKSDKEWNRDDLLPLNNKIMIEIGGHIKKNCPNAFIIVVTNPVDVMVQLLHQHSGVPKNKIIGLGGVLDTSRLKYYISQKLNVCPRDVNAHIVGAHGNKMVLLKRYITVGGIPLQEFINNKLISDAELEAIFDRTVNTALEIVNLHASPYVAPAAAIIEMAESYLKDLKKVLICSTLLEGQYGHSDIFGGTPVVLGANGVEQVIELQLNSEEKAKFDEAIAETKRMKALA
Sequence of Calcium-dependent protein kinase 4 (Plasmodium falciparum (isolate 3D7)) (Q8IBS5 whole entry, looked up): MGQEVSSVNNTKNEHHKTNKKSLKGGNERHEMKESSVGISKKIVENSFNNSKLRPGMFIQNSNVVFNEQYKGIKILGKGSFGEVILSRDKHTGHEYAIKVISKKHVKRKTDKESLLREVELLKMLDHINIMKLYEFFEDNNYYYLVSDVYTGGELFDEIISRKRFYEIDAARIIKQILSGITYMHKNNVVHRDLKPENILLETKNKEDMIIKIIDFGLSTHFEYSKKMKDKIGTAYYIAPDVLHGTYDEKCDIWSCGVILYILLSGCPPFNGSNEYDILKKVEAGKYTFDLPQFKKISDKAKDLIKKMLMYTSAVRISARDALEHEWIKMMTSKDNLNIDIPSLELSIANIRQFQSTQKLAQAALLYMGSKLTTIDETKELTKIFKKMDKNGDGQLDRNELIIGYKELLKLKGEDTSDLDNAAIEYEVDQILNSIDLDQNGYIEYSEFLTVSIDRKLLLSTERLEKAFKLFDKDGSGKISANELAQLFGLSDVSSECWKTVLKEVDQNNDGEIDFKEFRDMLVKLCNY

With `CCCCSc1ccc2nc(-c3c[nH]c4ccc(C#N)cc34)cn2c1`, the figures for the growth inhibition in experiment [1] and in experiment [4] were 37% and 94% (active), respectively. The inhibition in experiment [2] and in experiment [3] was 3% in each case. Besides, the outcome in experiment [5], in experiment [6], in experiment [7] and in experiment [8] was inactive.

For the compound `Cc1ccc(-c2nc(N3CCN(C(=O)c4ccco4)CC3)c3ccccc3n2)cc1`, the growth inhibition in experiment [1] was 75% (active); in experiment [4] it was 90% (active). For the same compound, the inhibition was -8% in experiment [2] and 3% in experiment [3]. Besides, the outcome in experiment [5], in experiment [6], in experiment [7] and in experiment [8] was inactive.

Take `CC(C)CN1CCN(CCNc2c3ccccc3nc3ccccc23)CC1`: the growth inhibition in experiment [1] is 79% (active); in experiment [4], 97% (active). For the same compound, the inhibition in experiment [2] is 26%; in experiment [3] it was 0%. Also, the outcome in experiment [5], in experiment [6], in experiment [7] and in experiment [8] was inactive.

As to `CC1CCC(NC(=O)c2nn(-c3ccc(Cl)cc3)c(=O)c3ccccc23)CC1` (stereo not given), the growth inhibition in experiment [1] is 67% (active); in experiment [4], 91% (active). Further, the inhibition in experiment [2] was 3%; in experiment [3], -3%. The outcome in experiment [5], in experiment [6], in experiment [7] and in experiment [8] was inactive.

On to `CC(C)(C)OC(=O)NCc1ccc(Nc2nnc(-c3ccc(OCC(=O)NCc4ccc(C(C)(C)C)cc4)c([N+](=O)[O-])c3)o2)cc1`, for which the values for the growth inhibition in experiment [1] and in experiment [4] were 82% (active) and 96% (active), respectively. The inhibition is 10% in experiment [2] and -2% in experiment [3]. The result in experiment [5], in experiment [6], in experiment [7] and in experiment [8] was inactive.

As for `O=C(Nc1cccc(-c2nn3ccccc3c2-c2ccnc(Nc3cccc(N4CCCC4=O)c3)n2)c1)c1cc(F)ccc1F`, the growth inhibition in experiment [1] is 51% (active); in experiment [4] it was 99% (active). The results for the inhibition in experiment [2] and in experiment [3] were 59% (active) and 3%, respectively. In addition, the result in experiment [5], in experiment [6], in experiment [7] and in experiment [8] was inactive.

For the compound `Nc1c2c(nc3ccc(NC(=O)c4ccc([N+](=O)[O-])cc4)cc13)CCCC2`, the figures for the growth inhibition in experiment [1] and in experiment [4] were 72% (active) and 102% (active), respectively. Moreover, the inhibition in experiment [2] is 19%; in experiment [3], 0%. For the same compound, the result in experiment [5], in experiment [6], in experiment [7] and in experiment [8] was inactive.

Regarding `Cc1cc(NCCC(=O)Nc2ccccc2)nc(NCC2CCCCC2)n1`, the growth inhibition in experiment [1] is 62% (active); in experiment [4] it was 100% (active). The results for the inhibition in experiment [2] and in experiment [3] were 14% and 3%, respectively. The outcome in experiment [5], in experiment [6], in experiment [7] and in experiment [8] was inactive.

Take `COc1c(C2CCN(CCCCNC(=O)c3cccc(-c4ccc(C(F)(F)F)cc4)c3)CC2)ccc2c1CCCC2`: the growth inhibition in experiment [1] is 45%; in experiment [4], 92% (active). Besides, the inhibition was 50% (active) in experiment [2] and -4% in experiment [3]. In addition, the result in experiment [5], in experiment [6], in experiment [7] and in experiment [8] was inactive.

In the case of `Cn1cncc1-c1ccc2c(-c3ccsc3)cnc(N)c2c1`, the growth inhibition in experiment [1] was 72% (active); in experiment [4] it was 97% (active). Also, the inhibition in experiment [2] is 41%; in experiment [3], -3%. The result in experiment [5], in experiment [6], in experiment [7] and in experiment [8] was inactive.

Regarding `CN(C)CCOc1ccc(NC(=O)Nc2ccnc3c(Br)cccc23)cc1Cl`, the growth inhibition in experiment [1] is 25%; in experiment [4], 97% (active). Further, the results for the inhibition in experiment [2] and in experiment [3] were 10% and 0%, respectively. Further, the result in experiment [5], in experiment [6], in experiment [7] and in experiment [8] was inactive.

For `CN1CCN(c2ccc(-c3cccc(NC(=O)c4cccc([N+](=O)[O-])c4)c3)nn2)CC1`, the values for the growth inhibition in experiment [1] and in experiment [4] were 35% and 99% (active), respectively. Also, the inhibition in experiment [2] was 21%; in experiment [3], -1%. The result in experiment [5], in experiment [6], in experiment [7] and in experiment [8] was inactive.

Take `O=C(NCC1CCN(Cc2ccc3c(c2)OCCO3)C1)c1cc(-c2cccc(C(F)(F)F)c2)cs1` (stereo not given): the growth inhibition in experiment [1] was 1%; in experiment [4] it was 101% (active). For the same compound, the figures for the inhibition in experiment [2] and in experiment [3] were 31% and 4%, respectively. Further, the result in experiment [5], in experiment [6], in experiment [7] and in experiment [8] was inactive.

For the compound `O=C(/C=C/c1ccccc1O)NCCCCCN1CCC(c2c[nH]c3ccccc23)CC1`, the growth inhibition in experiment [1] was 1%; in experiment [4], 95% (active). Besides, the inhibition in experiment [2] was 7%; in experiment [3], -5%. For the same compound, the outcome in experiment [5], in experiment [6], in experiment [7] and in experiment [8] was inactive.

Take `CCC(C)NS(=O)(=O)c1ccc2nc(Nc3ccc(C)cc3)n(C3CCCCC3C)c2c1` (stereo not given): the results for the growth inhibition in experiment [1] and in experiment [4] were 99% (active) and 95% (active), respectively. Moreover, the inhibition in experiment [2] and in experiment [3] was 1% throughout. The outcome in experiment [5], in experiment [6], in experiment [7] and in experiment [8] was inactive.

Turning to `CN1CCN(CC(=O)Nc2cccc(-c3cccc(-c4nc5ccccc5[nH]4)c3)c2)CC1`, the growth inhibition in experiment [1] is 27%; in experiment [4], 90% (active). Further, the inhibition in experiment [2] is 11%; in experiment [3], 3%. In addition, the result in experiment [5], in experiment [6], in experiment [7] and in experiment [8] was inactive.

Take `CNC(=O)c1cnc(Nc2ccc(N3CCN(C)CC3)cc2)nc1Nc1ccccc1OC`: the growth inhibition was 84% (active) in experiment [1] and 100% (active) in experiment [4]. The inhibition in experiment [2] was 8%; in experiment [3], 2%. Besides, the result in experiment [5], in experiment [6], in experiment [7] and in experiment [8] was inactive.

Turning to `COc1cc(C)nc2ccc(NC(=O)Nc3ccc([N+](=O)[O-])cc3C)cc12`, the results for the growth inhibition in experiment [1] and in experiment [4] were 52% (active) and 90% (active), respectively. In addition, the results for the inhibition in experiment [2] and in experiment [3] were 10% and -5%, respectively. The result in experiment [5], in experiment [6], in experiment [7] and in experiment [8] was inactive.

On to `Oc1cccc(Nc2nc(NCC3CCCO3)c3ccccc3n2)c1` (stereo not given), for which the figures for the growth inhibition in experiment [1] and in experiment [4] were 87% (active) and 100% (active), respectively. For the same compound, the values for the inhibition in experiment [2] and in experiment [3] were -9% and -1%, respectively. In addition, the result in experiment [5], in experiment [6], in experiment [7] and in experiment [8] was inactive.

For the compound `Cn1cnc2nc(NCCc3ccccc3)nc(NCc3cccc4ccccc34)c21`, the growth inhibition in experiment [1] is 98% (active); in experiment [4] it was 95% (active). Further, the inhibition in experiment [2] was 16%; in experiment [3], -2%. For the same compound, the result in experiment [5], in experiment [6], in experiment [7] and in experiment [8] was inactive.

The values are drawn from PubChem BioAssay.
